Bioassay records: PubChem BioAssay, National Center for Advancing Translational Sciences (NCATS)
A selection: hits, their analogues and other compounds. The true share with any hit is near 6%.
D1 antagonist = blocks dopamine activation of the human D1 receptor; P21728; HEK293 TREx D1 cells, calcium flux, dopamine EC80; stronger effect = lower value; activity change, negative = inhibition, % at 10 µM; 360,000 tested, 3.2% active; AID 504652; in the data active = activity change below about -30%
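Using tetracycline-induced force-coupled D1 Hek293 cells and a calcium dye, signals were followed for 180 s after compound, then for 180 s after EC80 dopamine, to detect inhibitors.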
D3 antag = D3 dopamine receptor (human) antagonism; P35462; D3R cells, DiscoveRx beta-arrestin luminescence, antagonist mode; stronger effect = lower value; max response, negative = inhibition, %; 360,000 tested, 2.5% active; AID 652054; in the data active = max response below about -50%; inconclusive = no clear call, values can overlap the other calls
Target sequence (P35462 whole entry, looked up): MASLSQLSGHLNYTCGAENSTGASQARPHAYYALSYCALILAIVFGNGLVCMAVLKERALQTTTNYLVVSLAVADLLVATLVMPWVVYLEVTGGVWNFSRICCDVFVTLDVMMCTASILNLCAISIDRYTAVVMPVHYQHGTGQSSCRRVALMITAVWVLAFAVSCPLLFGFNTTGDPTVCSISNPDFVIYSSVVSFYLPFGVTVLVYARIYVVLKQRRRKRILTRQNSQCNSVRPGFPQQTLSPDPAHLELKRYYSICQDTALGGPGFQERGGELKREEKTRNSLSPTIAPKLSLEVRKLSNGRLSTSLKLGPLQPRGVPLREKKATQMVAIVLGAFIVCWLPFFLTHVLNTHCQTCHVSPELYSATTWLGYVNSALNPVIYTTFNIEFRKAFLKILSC
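Cells expressing the human receptor were seeded at 1500 cells/well, incubated overnight at 37 degrees C in 5% CO2, then exposed to library compounds with dopamine controls for 90 minutes at 37 degrees C before luminescent detection.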
DRD3 agonist = agonists of human D3 dopamine receptor. P35462. D3R DiscoveRx beta-arrestin cells, luminescence, 90 min. max activation, %. 410,000 tested, 0.58% active; in the data active = max activation above about 30%
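Agonist-mode cell screen: cells plated at 1500/well and incubated overnight at 37 °C, then exposed to library compounds for 90 min at 37 °C. Detection reagent was added for 30–60 min at room temperature, and luminescence was read.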
D1 potentiator = enhances dopamine response at the human D1 receptor; HEK293 TREx D1 cells, calcium flux, dopamine EC20 potentiation; 360,000 tested, 0.036% active; potentiation, % at 10 µM; in the data active = potentiation above about 30%
D1 agonist = activates the human D1 dopamine receptor | P21728 | activation, % at 2 µM | 360,000 tested, 1% active | HEK293 T-REx D1 cells, calcium flux, agonist mode; in the data active = activation above about 30%
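Inducible HEK293 T-REx D1 cells, force-coupled to calcium signalling, were plated at 4000 cells/well with tetracycline and held overnight at 30 C. After no-wash calcium dye loading, compound-evoked calcium rise over 180 s flagged agonists.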
A number is an active result; . = inactive; ? = inconclusive; / = no result shown; ! = not confirmed by another sample.

SMILES	D1 antagonist	D3 antag	DRD3 agonist	D1 potentiator	D1 agonist
O=[N+]([O-])c1cc(C(F)(F)F)ccc1NC1CCN(Cc2ccccc2)C1 (centres undefined)	.	-74.4	.	.	.
CCc1ccc([C@@H]2CC=C(C(=O)O)[C@H](c3ccc(F)cc3)N2S(=O)(=O)c2ccc(C)cc2)cc1	.	-52	.	.	.
CCCCN(C)CCNC(=O)c1nn(-c2ccc(OC)c(Cl)c2)c(=O)c2c1c1ccccc1n2C	.	/	.	.	.
CCCCSCCCNC(=O)c1cc(-c2cccnc2)nc2ccc(S(=O)(=O)N3CCC(C)CC3)cc12	.	/	.	.	.
COc1ccc(OC)c(NC(=O)C2CC(=O)N(CCc3ccccc3)C2)c1 (centres undefined)	.	.	.	.	.
COc1cccc(NC(=O)CN(C)C(=O)/C=C/c2ccc3ccccc3n2)c1	-46.0	.	.	.	.
COc1ccccc1Nc1nn2c(=O)c3ccc(C(=O)N4CCCCC4)cc3nc2s1	-43!	.	.	.	.
CS(=O)(=O)N(CC(=O)N1CCOCC1)c1ccccc1	.	.	.	.	.
O=[N+]([O-])O[C@@H]1CO[C@H]2[C@@H]1OC[C@@H]2O	/	/	.	/	/
CCc1ccc(C(=O)c2cn(CC(=O)NCCc3ccccc3)c3nc(C)ccc3c2=O)cc1	.	/	.	.	.
Cc1cc(C(=O)Nc2cccc(F)c2)c2c(C)nn(-c3cccc(Cl)c3C)c2n1	-39	/	.	.	.
CCc1ccc(NC(=O)Cn2c(=O)n(-c3ccc(OC)cc3)c(=O)c3ccc(C(=O)NCc4ccc(C)cc4)cc32)cc1	.	/	.	.	.
COc1ccc(Cl)cc1Nc1ncnc2c1c(-c1ccccc1)cn2-c1ccccc1	-58	/	.	.	.
CCOc1ccc(C(=O)/C=C/c2cc(OC)c(OC)c(OC)c2)cc1	-49	.	.	.	.
O=[N+]([O-])c1ccc(CN2CCN(Cc3c[nH]c4ccccc34)CC2)cc1	-72	?	.	.	.
CC(C)(C)SCCNS(=O)(=O)c1ccc(Cl)cc1	.	.	.	.	.
CC(C)Cn1cnc2c1c(=O)[nH]c(=O)n2Cc1ccccc1	-47	.	.	.	.
O=C(NCc1ccccc1)C1CCN(S(=O)(=O)Cc2ccccc2)CC1	.	/	.	.	.
CCS(=O)(=O)N1CCN(CC2CC3C=CC2C3)CC1 (centres undefined)	.	-71.9	.	.	.
CC(O)CNCCCOc1cccc(Oc2ccccc2)c1 (centres undefined)	.	?	.	.	.
S=C(Nc1ccccc1Cl)NC1CCN(Cc2ccccc2)CC1	.	-84	.	.	.
Cc1ccc2c(n1)sc1c(-c3ccc(Br)cc3)c(C#N)c(N)nc12	-31	.	.	.	.
Cc1cccc(NC(=O)Cn2nnc(C(=O)NCc3cccs3)c2N)c1	.	/	.	.	.
Cc1ccc(N(CC(C)C)S(=O)(=O)c2nnc(NC(=O)c3cccs3)s2)cc1	.	/	.	.	.
COc1ccccc1CN1C[C@@H]2C[C@@H](c3ccc4nsnc4c3)N3CCC[C@@]23C1=O	-72	.	.	.	.
SMILES	D1 antagonist	D3 antag	DRD3 agonist	D1 potentiator	D1 agonist
CCOc1ccc(-c2cnc(NCc3cccc4ccccc34)n2CCOC)cc1	-58	.	.	.	.
COc1ccc(-n2cc(C(=O)NCc3ccccc3Cl)c3ccccc3c2=O)cc1	.	/	.	.	.
CNC(=O)C(=O)Nc1c(C)cc(C)cc1C	-35.6	.	.	.	.
O=C(NCCSc1c(-c2ccccc2)[nH]c2ccccc12)c1ccc(S(=O)(=O)N2CCOCC2)cc1	.	/	.	.	.
COc1cc(O)cc(/C=C/c2ccccc2)c1	/	.	69.7	/	/
COc1ccc(Cl)cc1NC(=O)C1CCCN(c2ncnc3onc(C)c23)C1 (centres undefined)	.	/	.	.	.
C=CCSc1nnc(-c2cnn(-c3ccccc3)c2-n2cccc2)n1C	.	.	.	.	.
CCOC(=O)C(CCSC)Nc1nc(Cl)nc(Nc2ccc(Cl)cc2)n1 (centres undefined)	/	-58	.	/	/
COC(=O)/C=C1\S/C(=N/NC(=O)c2ccccc2)NC1=O	.	-64.7	.	.	.
Cc1noc(NS(=O)(=O)c2ccc(NC(=O)Nc3ccc(Cl)c(Cl)c3)cc2)c1C	-47	-77	.	.	33
COc1ccccc1CNC(=O)c1cnc2sc(N3CCCCC3)nn2c1=O	.	/	.	.	.
COc1ccc(OC)c(S(=O)(=O)NCCc2sc(C)nc2C)c1	.	/	.	.	.
COC(=O)CN1C(=O)CSc2ccc(S(=O)(=O)Nc3ccc(C(C)=O)cc3)cc21	.	/	.	.	.
CC1CCN(CCOCCSc2ccc(Cl)cc2)CC1	-44.4	-109.5	.	.	.
C=CCN(c1ccccc1OC)S(=O)(=O)c1cccc(C(=O)OCC(=O)c2c[nH]c3ccccc23)c1	.	.	.	.	.
O=C(Oc1cccc2cccnc12)c1ccco1	.	?	.	.	.
COc1ccc(Cl)cc1NC(=O)COC(=O)Cc1cc(OC)c(OC)c(OC)c1	/	.	.	/	/
CCCCOc1ccc(NC(=O)CSc2nnnn2C)cc1	.	-113	.	.	.
C=CCn1c(SCc2ccccc2)nc(O)cc1=O	.	.	.	.	.
CC(Sc1nnc(-c2ccco2)n1C)C(=O)NC1CCCC1 (centres undefined)	.	.	.	.	.
Cc1ccc(CCNS(=O)(=O)c2c(C)nc3sc(C)c(C)n3c2=O)cc1	.	/	.	.	.
COc1ccc(N2CCN(C(=O)CCCNC(=O)Cn3cnc4sc(C)c(C)c4c3=O)CC2)cc1	-42	.	.	.	.
CCCCCC(=O)N/N=C/c1cccs1	-47.4	.	.	.	.
COc1ccc(NC(=O)Nc2ccc3c(c2)N(C)C(=O)CS3)cc1Cl	-33	.	.	.	.
CN(CC(=O)NCC1COc2ccccc2O1)S(=O)(=O)c1ccc(Cl)cc1 (centres undefined)	/	.	.	/	/
SMILES	D1 antagonist	D3 antag	DRD3 agonist	D1 potentiator	D1 agonist
Cc1ccc(C)c(N2CCN(C(=O)C3CCC(CNS(=O)(=O)c4ccc(Br)s4)CC3)CC2)c1 (centres undefined)	.	/	.	.	.
CN(CC(=O)Nc1ccc(N2CCOCC2)cc1)C(=O)c1cn(-c2ccccc2)nc1-c1ccccc1	.	.	.	.	.
Cc1ccc(S(=O)(=O)c2nnn3c2nc(NC2CCCCCC2)c2sccc23)cc1C	.	/	.	.	.
CCC(C(=O)NC1CCN(C)CC1)c1ccccc1 (centres undefined)	.	.	.	.	.
Nn1c(CN2CCCCC2)nc2ccccc2c1=O	.	-91	.	.	.
COc1ccc(S(=O)(=O)c2cn(C)c3cc(N4CCCCCC4)c(F)cc3c2=O)cc1	.	/	.	.	.
N#CCC(=O)Nc1ccc(C(=O)NNC(=O)CCN2CCN(c3ccccc3)CC2)cc1	.	-82.9	.	.	.
COc1cc(C(=O)NCC(c2ccccc2)N(C)C)ccc1OCc1c(C)noc1C (centres undefined)	.	-100	.	.	.
CCc1ccccc1NC(=O)c1cc(S(=O)(=O)N2CCC(C)CC2)cn1C	.	/	62	.	.
